MCF10A rerep = inducers of DNA re-replication in MCF 10A breast cells | 350,000 tested, 2.9% active | Potency, µM (highest dose often 46.1 µM), for inactives: top-dose activity, positive = re-replication, most hits filed as activators | MCF 10A DNA re-replication, Hoechst nuclear intensity, 48 h; further: % of control where 0% means no effect; nearly all actives have a fitted effect of over 50% in size
ELG1 genotox = inducers of genotoxicity in HEK293T ELG1-luciferase cells; 330,000 tested, 1.3% active; HEK293T ELG1-luciferase reporter, luminescence, 16 h; Potency, µM (highest dose often 46 µM), for inactives: at the highest dose activity change, positive = activation, actives largely listed as activators; further: % of control where 0% means no effect; nearly all actives have a fitted effect of over 60% in size
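HEK293T cells expressing luciferase-tagged ELG1 were exposed to compound or DMSO vehicle for 16 hr at 37 °C and 5% CO2. Luciferase activity was then measured with ONE-Glo after 30 min at room temperature.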
ELG1 DNA repair = ELG1-dependent DNA repair inhibition | HEK293T ELG1-luciferase reporter, luminescence, 16 h; DNA damage induced by 5-fluorouridine | 330,000 tested, 2.3% active | Potency, µM (highest dose often 46.1 µM), for the others: at the highest dose activity change, negative = inhibition, actives largely listed as inhibitors; further: on the % scale 0 is the no-effect control and ±100 the full control effect; nearly all actives have a fitted effect of over 55% in size
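Reporter activity after DNA damage by 5-fluorouridine is monitored. Compound-treated cells incubate 16 hr at 37 °C, then ONE-Glo is added for 30 min before luminescence reading.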
A-T KAP1 phos = potential ataxia-telangiectasia treatments restoring KAP-1 phosphorylation. F2112 A-T fibroblasts, KAP-1 phosphorylation AlphaLISA; neocarzinostatin DNA damage 30 min before lysis. 320,000 tested, 0.19% active. AID 485349. Potency, µM (titrated, usually from 57.5 µM), without a hit: at the highest dose activation, most hits filed as activators; further: % of control where 0% means no effect; nearly all actives have a fitted effect of over 45% in size
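hTERT-immortalized A-T patient fibroblasts (F2112), 500 cells/well in OPTI-MEM, 1% FBS, got compounds for 60 min, then NCS for 30 min at 37C. Lysates were then assayed for phospho-KAP-1 by AlphaLISA (anti-pKAP1 donor, anti-KAP1 acceptor beads), 6 hr at 25C.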
SW480 rereplic = DNA re-replication induction in SW480 cells; Potency, µM (doses to about 46.1 µM), inactives show at the highest dose re-replication activation, most hits filed as activators; SW480 DNA re-replication, Hoechst DNA content imaging, 48 h; 340,000 tested, 1.8% active; further: % of control where 0% means no effect; nearly all actives have a fitted effect of over 55% in size
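Cells (250 per well) received 23 nL compound or DMSO by pin tool and were kept 48 hr at 37 C, 5% CO2. Nuclei were then stained with Hoechst for 40 min and scanned for DNA content.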
p53 reactivation = mutant p53 re-activation in reporter cells | Potency, µM (doses to about 92.2 µM), inactives show at the top dose activity change, positive = activation, usual class: activators | 320,000 tested, 0.063% active | H1299 p53-A138V BP100-luciferase reporter, luminescence, 24 h | AID 504706; further: % of control where 0% means no effect; nearly all actives have a fitted effect of over 45% in size
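p53-null H1299 cells stably carrying temperature-sensitive p53-A138V and a BP100-luciferase reporter were pinned with compounds (4-point, 1:5 series) and held 24 hrs at 37 deg C. Luminescence was read 10 min after detection reagent.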
* hit, by the source's call; [ ] = remark or other dose. An excerpt weighted towards active compounds, which were near 7.1% of everything screened. The call rests on the fitted dose curve; in most records, active means well fitted curve in the direction sought with a large enough effect; inconclusive means small, poorly fitted or top-dose-only effect, or another doubt; inactive means no such curve, though single readings can be large; an effect the other way counts as inactive or inconclusive. Potency means the concentration at half of the fitted maximal effect.

Results for CCC(CC)C1C(C#N)=C(N)Oc2cc(C)oc(=O)c21 (stereo unspecified) ?
MCF10A rerep: 17%; ELG1 genotox: 0%; ELG1 DNA repair: 1%; A-T KAP1 phos: 1%; SW480 rereplic: -9%; p53 reactivation: 2%

What do the screens show for `CCOC(=O)CNC(=O)C1CCCN(c2ncccn2)C1` (stereo unspecified)?
MCF10A rerep: 17%; ELG1 genotox: 1%; ELG1 DNA repair: -2%; A-T KAP1 phos: 1%; SW480 rereplic: 0.26µM*; p53 reactivation: -1%

Results for Cc1cccc2c3c([nH]c12)CCN(C)C3 ?
MCF10A rerep: 1%; ELG1 genotox: -1%; ELG1 DNA repair: 5%; A-T KAP1 phos: -2%; SW480 rereplic: 1%; p53 reactivation: -4%

Results for O=C(NCCCN1CCCC1=O)c1cccc(S(=O)(=O)N2CCN(c3ccc(F)cc3)CC2)c1 ?
MCF10A rerep: 14%; ELG1 genotox: -5%; ELG1 DNA repair: inconclusive; A-T KAP1 phos: 5%; SW480 rereplic: 0%; p53 reactivation: -9%

Results for O=C(c1ccc(Cl)cc1)N1CCN(CCc2ccccn2)CC1 ?
MCF10A rerep: 12%; ELG1 genotox: -1%; ELG1 DNA repair: 8%; A-T KAP1 phos: 11%; SW480 rereplic: 0%; p53 reactivation: -5%

How did C[C@H](NC(=O)c1ccccc1Cl)C(=O)NCCc1ccc(S(N)(=O)=O)cc1 do in these assays?
MCF10A rerep: -1%; ELG1 genotox: -1%; ELG1 DNA repair: -9%; A-T KAP1 phos: 6%; SW480 rereplic: 5%; p53 reactivation: -4%

Results for O=C1NC(CCc2ccccc2)C(=O)N1Cc1ccc(Br)cc1 (stereo unspecified) ?
MCF10A rerep: -53%; ELG1 genotox: -2%; ELG1 DNA repair: -9%; A-T KAP1 phos: 4%; SW480 rereplic: -41%; p53 reactivation: -3%

How did Cc1ccc(S(=O)(=O)N2CCC(C(=O)N3CCC3)CC2)cc1 do in these assays?
MCF10A rerep: -1%; ELG1 genotox: 18%; ELG1 DNA repair: inconclusive; A-T KAP1 phos: 10%; SW480 rereplic: 1%; p53 reactivation: inconclusive

Results for COc1ccc(OC)c(NC(=O)CN2CCC(C(=O)c3ccc(C)cc3)CC2)c1 ?
MCF10A rerep: 18µM*; ELG1 genotox: -13%; ELG1 DNA repair: 21µM*; A-T KAP1 phos: -3%; SW480 rereplic: 3%; p53 reactivation: -4%

How did COc1ccc(N2Cc3ccccc3C2=O)cc1 do in these assays?
MCF10A rerep: 0%; ELG1 genotox: 1.8µM*; ELG1 DNA repair: inconclusive; A-T KAP1 phos: -4%; SW480 rereplic: -60%

How did Cc1cccc(-n2nc3c(c2NC(=O)C2CC2)CS(=O)(=O)C3)c1C do in these assays?
MCF10A rerep: 18%; ELG1 genotox: 2%; ELG1 DNA repair: 21%; A-T KAP1 phos: -11%; SW480 rereplic: -3%; p53 reactivation: 12%

Results for O=C(NCc1cccnc1)c1ccc(Br)s1 ?
MCF10A rerep: -2%; ELG1 genotox: 0%; ELG1 DNA repair: 11%; A-T KAP1 phos: 2%; SW480 rereplic: inconclusive; p53 reactivation: -2%

What do the screens show for `CCc1ccc(S(=O)(=O)N2CC(=O)Nc3ccccc32)cc1`?
MCF10A rerep: -6%; ELG1 genotox: 2%; ELG1 DNA repair: -2%; A-T KAP1 phos: -3%; SW480 rereplic: inconclusive; p53 reactivation: -9%

What do the screens show for `CC(CCc1ccc(O)cc1)NC(c1ccccc1)c1ccc(Cl)cc1` (stereo unspecified)?
MCF10A rerep: 16µM*; ELG1 genotox: -7%; ELG1 DNA repair: -26%; A-T KAP1 phos: -14%; SW480 rereplic: inconclusive; p53 reactivation: -58%

Results for Cc1cc(NC(=O)c2cccc(F)c2)ncc1NC(=O)c1ccco1 ?
MCF10A rerep: -1%; ELG1 genotox: 3.7µM*; ELG1 DNA repair: inconclusive; A-T KAP1 phos: 8%; SW480 rereplic: -2%; p53 reactivation: inconclusive

How did CC(C)(C)c1ccccc1NC(=O)c1ccc2c(c1)SC1=NS(=O)(=O)CCN12 do in these assays?
MCF10A rerep: -4%; ELG1 genotox: -11%; ELG1 DNA repair: 21µM*; A-T KAP1 phos: -2%; SW480 rereplic: -84%; p53 reactivation: -7%

How did O=C(Cc1ccccc1)c1ccc(N2CCOCC2)cc1 do in these assays?
MCF10A rerep: 7%; SW480 rereplic: -2%

How did Cc1ccc(C(=O)O/N=C(\N)c2ccccn2)c(C)c1 do in these assays?
MCF10A rerep: 7.3µM*; ELG1 genotox: -17%; ELG1 DNA repair: inconclusive; A-T KAP1 phos: -5%; SW480 rereplic: inconclusive; p53 reactivation: -44%

Results for Cc1ccc(C(=O)Cc2nc3ccccc3[nH]2)cc1 ?
MCF10A rerep: 0%; ELG1 genotox: 3.5µM*; ELG1 DNA repair: inconclusive; A-T KAP1 phos: 5%; SW480 rereplic: 19%; p53 reactivation: 16%

How did N#Cc1c(-c2ccccc2)cc(-c2ccccc2)[nH]c1=O do in these assays?
MCF10A rerep: -3%; ELG1 genotox: 4%; ELG1 DNA repair: inconclusive; A-T KAP1 phos: 0.79µM*; SW480 rereplic: 10%; p53 reactivation: 10%

Results for COc1c(Cl)cnn(-c2ccccc2)c1=O ?
MCF10A rerep: inconclusive; ELG1 genotox: 4%; ELG1 DNA repair: 19%; A-T KAP1 phos: -9%; SW480 rereplic: inconclusive; p53 reactivation: inconclusive

How did COC(=O)[C@H](Cc1ccccc1)NC(=O)O[C@@H]1C(=O)c2cc(OC)ccc2O[C@H]1c1ccc(OC)c(Br)c1 do in these assays?
MCF10A rerep: 12%; ELG1 genotox: 1%; ELG1 DNA repair: 2.9µM*; A-T KAP1 phos: 12%; SW480 rereplic: inconclusive; p53 reactivation: -1%

How did CCC1CCCCN1S(=O)(=O)c1ccc(C(=O)Nc2nnc(-c3cccs3)o2)cc1 (stereo unspecified) do in these assays?
MCF10A rerep: inconclusive; ELG1 genotox: -6%; ELG1 DNA repair: inconclusive; A-T KAP1 phos: 4%; SW480 rereplic: inconclusive; p53 reactivation: 28%

Compound activity as filed in PubChem.
